In PubChem BioAssay AID1159580 (chemical genetic matrix, 2015):
About 2,000 (36%) of roughly 5,500 compounds were called active. Inconclusive results (about 18%) are left out. Rule as the data show it: active = normalized growth mostly below about 0.91 (no sharp cut-off); inconclusive = no clear call, values can overlap the other calls; inactive = mostly above about 0.92. Some of the results follow.

Assay: chemical genetic growth profiling, strain panel (AID 1159580);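 also: tested at 20 µM; growth read once vehicle control cultures reached saturation at 30 °C; 1 = growth at the plate median or of vehicle wells; lower values mean less growth of the strain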
Details: growth OD

Measured: normalized growth

O=C1CC2OCC=C3CN4CC[C@]56c7ccccc7N1C5[C@H]2[C@H]3CC46 (some centres not stated)
inactive: S. cerevisiae deletion strains, locus YJR075W, strain HOC1, active compounds read low 1.01 | S. cerevisiae deletion strains, locus YKL009W, strain mrt4, active compounds read low 1 | S. cerevisiae deletion strains, locus YKL068W, active compounds read low 1 | S. cerevisiae deletion strains, locus YKL085W, strain MDH1 (second series), active compounds read low 1 | S. cerevisiae deletion strains, locus YKL085W, strain MDH1, active compounds read low 1 | S. cerevisiae deletion strains, locus YKL160W, strain elf1, active compounds read low 1.03 | S. cerevisiae deletion strains, locus YKL190W, strain CNB1, active compounds read low 1.01 | S. cerevisiae deletion strains, locus YKR001C, strain vps1, active compounds read low 0.996 | S. cerevisiae deletion strains, locus YKR026C, strain gcn3, active compounds read low 1.04 | S. cerevisiae deletion strains, locus YKR091W, strain srl3, active compounds read low 1.01 | S. cerevisiae deletion strains, locus YLL001W, strain dnm1, active compounds read low 1.03 | S. cerevisiae deletion strains, locus YLL026W, active compounds read low 1.01 | S. cerevisiae deletion strains, locus YLL041C, strain sdh2, active compounds read low 1.02 | S. cerevisiae deletion strains, locus YLR027C, strain aat2, active compounds read low 1.03 | S. cerevisiae deletion strains, locus YLR039C, strain RIC1, active compounds read low 1.03 | S. cerevisiae deletion strains, locus YLR058C, strain SHM2, active compounds read low 1.02 | S. cerevisiae deletion strains, locus YLR102C, strain apc9, active compounds read low 1 | S. cerevisiae deletion strains, locus YLR113W, strain HOG1, active compounds read low 0.938 | S. cerevisiae deletion strains, locus YLR221C, strain rsa3, active compounds read low 1.02 | S. cerevisiae deletion strains, locus YLR258W, strain gsy2, active compounds read low 1.03 | S. cerevisiae deletion strains, locus YLR262C, strain YPT6 (second series), active compounds read low 1.05 | S. cerevisiae deletion strains, locus YLR262C, strain YPT6, active compounds read low 1.1 | S. cerevisiae deletion strains, locus YLR268W, strain sec22, active compounds read low 0.994 | S. cerevisiae deletion strains, locus YLR320W, strain mms22, active compounds read low 1.03 | S. cerevisiae deletion strains, locus YLR330W, strain CHS5, active compounds read low 1.01 | S. cerevisiae deletion strains, locus YLR342W, strain FKS1 (second series), active compounds read low 0.999 | S. cerevisiae deletion strains, locus YLR342W, strain FKS1, active compounds read low 1.01 | S. cerevisiae deletion strains, locus YLR357W, strain rsc2, active compounds read low 1.03 | S. cerevisiae deletion strains, locus YLR370C, strain arc18, active compounds read low 1.03 | S. cerevisiae deletion strains, locus YLR371W, strain rom2, active compounds read low 0.993 | S. cerevisiae deletion strains, locus YLR384C, strain iki3, active compounds read low 1.03 | S. cerevisiae deletion strains, locus YLR418C, strain cdc73, active compounds read low 0.961 | S. cerevisiae deletion strains, locus YML016C, strain PPZ1, active compounds read low 1.01 | S. cerevisiae deletion strains, locus YML032C, strain rad52, active compounds read low 0.995 | S. cerevisiae deletion strains, locus YML120C, strain ndi1, active compounds read low 1.02 | S. cerevisiae deletion strains, locus YML124C, strain tub3, active compounds read low 0.999 | S. cerevisiae deletion strains, locus YMR058W, strain fet3, active compounds read low 1.02 | S. cerevisiae deletion strains, locus YMR078C, strain ctf18, active compounds read low 0.998 | S. cerevisiae deletion strains, locus YMR125W, strain sto1, active compounds read low 1.02 | S. cerevisiae deletion strains, locus YMR129W, active compounds read low 1.03 | S. cerevisiae deletion strains, locus YMR205C, strain PFK2, active compounds read low 1.05 | S. cerevisiae deletion strains, locus YMR223W, strain ubp8, active compounds read low 0.989 | S. cerevisiae deletion strains, locus YMR231W, strain pep5, active compounds read low 1.03 | S. cerevisiae deletion strains, locus YMR263W, strain SAP30, active compounds read low 1.01 | S. cerevisiae deletion strains, locus YMR307W, strain GAS1, active compounds read low 0.979 | S. cerevisiae deletion strains, locus YNL067W, strain RPL9B, active compounds read low 1.01 | S. cerevisiae deletion strains, locus YNL071W, strain lat1, active compounds read low 1.01 | S. cerevisiae deletion strains, locus YNL128W, strain TEP1, active compounds read low 1.01 | S. cerevisiae deletion strains, locus YNL153C, strain GIM3, active compounds read low 1.02 | S. cerevisiae deletion strains, locus YNL183C, strain NPR1, active compounds read low 0.933 | S. cerevisiae deletion strains, locus YNL209W, strain ssb2, active compounds read low 1.02 | S. cerevisiae deletion strains, locus YNL233W, strain BNI4, active compounds read low 1.01 | S. cerevisiae deletion strains, locus YNL248C, strain rpa49, active compounds read low 1.04 | S. cerevisiae deletion strains, locus YNL250W, strain rad50, active compounds read low 1 | S. cerevisiae deletion strains, locus YNL271C, strain bni1, active compounds read low 0.997 | S. cerevisiae deletion strains, locus YNL298W, strain CLA4, active compounds read low 0.993 | S. cerevisiae deletion strains, locus YNL307C, strain MCK1, active compounds read low 0.994 | S. cerevisiae deletion strains, locus YNL322C, strain KRE1 (second series), active compounds read low 1.03 | S. cerevisiae deletion strains, locus YNL322C, strain KRE1, active compounds read low 1.01 | S. cerevisiae deletion strains, locus YNR049C, strain mso1, active compounds read low 1.01 | S. cerevisiae deletion strains, locus YNR052C, strain pop2, active compounds read low 0.997 | S. cerevisiae deletion strains, locus YOL006C, strain TOP1, active compounds read low 1.03 | S. cerevisiae deletion strains, locus YOL012C, strain htz1 1.63 | S. cerevisiae deletion strains, locus YOL147C, strain pex11, active compounds read low 0.995 | S. cerevisiae deletion strains, locus YOR001W, strain rrp6, active compounds read low 1.04 | S. cerevisiae deletion strains, locus YOR061W, strain CKA2, active compounds read low 1.01 | S. cerevisiae deletion strains, locus YOR069W, strain VPS5, active compounds read low 1.01 | S. cerevisiae deletion strains, locus YOR070C, strain gyp1, active compounds read low 1.01 | S. cerevisiae deletion strains, locus YOR080W, strain dia2, active compounds read low 1.04 | S. cerevisiae deletion strains, locus YOR083W, strain WHI5, active compounds read low 1.02 | S. cerevisiae deletion strains, locus YOR106W, strain vam3, active compounds read low 1.04 | S. cerevisiae deletion strains, locus YOR136W, strain idh2, active compounds read low 0.985 | S. cerevisiae deletion strains, locus YOR144C, strain elg1, active compounds read low 1 | S. cerevisiae deletion strains, locus YOR184W, strain ser1, active compounds read low 0.979 | S. cerevisiae deletion strains, locus YOR231W, strain MKK1, active compounds read low 0.955 | S. cerevisiae deletion strains, locus YOR265W, strain rbl2, active compounds read low 1.03 | S. cerevisiae deletion strains, locus YOR270C, strain vph1, active compounds read low 1.05 | S. cerevisiae deletion strains, locus YOR290C, strain snf2, active compounds read low 1.02 | S. cerevisiae deletion strains, locus YOR316C, strain cot1, active compounds read low 1 | S. cerevisiae deletion strains, locus YPL051W, strain arl3, active compounds read low 1.03 | S. cerevisiae deletion strains, locus YPL055C, strain LGE1, active compounds read low 1.03 | S. cerevisiae deletion strains, locus YPL078C, strain atp4, active compounds read low 1.02 | S. cerevisiae deletion strains, locus YPL106C, strain sse1, active compounds read low 1.03 | S. cerevisiae deletion strains, locus YPL240C, strain hsp82, active compounds read low 1.03 | S. cerevisiae deletion strains, locus YPL241C, strain CIN2, active compounds read low 0.978 | S. cerevisiae deletion strains, locus YPL256C, strain CLN2, active compounds read low 0.951 | S. cerevisiae deletion strains, locus YPR119W, strain clb2, active compounds read low 0.995 | S. cerevisiae deletion strains, locus YPR141C, strain kar3, active compounds read low 1 | S. cerevisiae deletion strains, locus YPR163C, strain tif3, active compounds read low 0.996 | S. cerevisiae deletion strains, locus YPR167C, strain met16, active compounds read low 1.01 | S. cerevisiae deletion strains, strain wtn01, active compounds read low 0.993 | S. cerevisiae strains, strain wild type, active compounds read low 1.01
